Assay results as given in PubChem BioAssay (EPA / NIEHS).
Records with an inconclusive call do not appear. Activity calls are given as the source filed them. How the source made its calls, unless noted: active means hit-call score of the fitted dose curve at least 0.9, where 1 is the maximum; inconclusive means response in the unintended direction; inactive means score below 0.9.

Experiments:
[1] = ACEA_ER_AUC_viability: ACEA Biosciences xCELLigence Real-Time Cell Analysis on Estrogen Receptor Agonism for Viability (AID 2283782);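 further: hit means loss of impedance signal meaning reduced cell growth or viability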
In short: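 Viability endpoint: reduced impedance area under the curve relative to DMSO, recorded by real-time electrode sensing over ~80 h of continuous exposure. Duplicate plates of T47D in hormone-depleted medium; eight concentrations, 1:4 dilutions, 100 uM maximum.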

[2] = CCTE_Harrill_HTTr_Viability_MCF7: CCTE's 6-hour Cell Viability Assessment for the High-Throughput Transcriptomics (HTTr) Platform, in MCF-7 cells cultured in DMEM + 10% fetal bovine serum, Harrill Lab (AID 2284010; active means hit-call score of the fitted dose curve at least 0.9, where 1 is the maximum; inactive means score below 0.9)
In short: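 Propidium iodide exclusion, imaged by high-content analysis, gauged viability after a six-hour exposure across eight concentrations. Cells were MCF-7 grown in DMEM with 10% fetal bovine serum; fits run in both directions against DMSO.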

[3] = CCTE_Harrill_HTTr_Apoptosis_MCF7: CCTE's 6-hour Apoptosis Assessment for the High-Throughput Transcriptomics (HTTr) Platform, in MCF-7 cells cultured in DMEM + 10% fetal bovine serum, Harrill Lab (AID 2284011; active means hit-call score of the fitted dose curve at least 0.9, where 1 is the maximum; inactive means score below 0.9)
In short: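 Cells are dosed with test chemicals at eight concentrations and imaged 6 hours later for caspase-3/7 activity using a green fluorogenic detection reagent. Activity is fitted in both directions against DMSO controls.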

[4] = CCTE_Harrill_HTTr_CellCount_MCF7: CCTE's Cell Proliferation Assessment for the High-Throughput Transcriptomics (HTTr) Platform, Harrill Lab (AID 2284012);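 further: cells exposed to compound for six hours; intended direction is loss of nuclei count meaning fewer cells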
In short: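 Cell count from high-content imaging of Hoechst-labeled nuclei serves as viability/growth readout. Chemicals were applied to MCF-7 cells in eight concentrations for six hours, with fitting in both directions relative to DMSO.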

[5] = molecular target: Cellular tumor antigen p53 (Homo sapiens) (UniProt P04637); test: TOX21_p53_BLA_p2_ratio: Tox21 HCT-116 p53 Agonism Beta-lactamase Assay, Ratio, Phase 2 (AID 2283592)
In short: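 Cleaved-to-uncleaved substrate ratio (460 vs 530 nm) measured in HCT116 cells with an inducible beta-lactamase reporter linked to p53 activity. Compounds incubated 16 h at 37C before 2 h room-temperature CCF4-AM loading.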

[6] = molecular target: Cellular tumor antigen p53 (Homo sapiens) (UniProt P04637); test: TOX21_p53_BLA_p3_ratio: Tox21 HCT-116 p53 Agonism Beta-lactamase Assay, Ratio, Phase 3 (AID 2283596)
In short: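 Cells were seeded at 4000/well, rested 5 h at 37C, then dosed with DMSO compound solutions (217-fold dilution) for 16 h. CCF4-AM substrate was loaded for 2 h at room temperature, and the 460/530 nm emission ratio was fitted for gain of signal versus DMSO.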

[7] = TOX21_p53_BLA_p4_viability: Viability Assessment in the Tox21 HCT-116 p53 Agonism Beta-lactamase Assay, Phase 4 (AID 2283597);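 further: hits lower the luminescence signal meaning cytotoxicity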
In short: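 Viability is taken as cellular ATP: after 16 h compound exposure of HCT116 cells and a 2 h room-temperature CCF4-AM substrate step, CellTiter-Glo reagent is added and luminescence is measured 30 min later.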

[8] = molecular target: Cellular tumor antigen p53 (Homo sapiens) (UniProt P04637); test: TOX21_p53_BLA_p5_ratio: Tox21 HCT-116 p53 Agonism Beta-lactamase Assay, Ratio, Phase 5 (AID 2283599)
In short: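 Beta-lactamase reporter ratio (blue 460 nm over green 530 nm, 405 nm excitation) after 2 h CCF4-AM loading, in HCT-116 cells exposed 16 h at 37 C to compounds pinned at 217-fold dilution. Increases relative to DMSO baseline scored.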

[9] = TOX21_p53_BLA_p5_viability: Viability Assessment in the Tox21 HCT-116 p53 Agonism Beta-lactamase Assay, Phase 5 (AID 2283600)
In short: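 Viability is taken from cellular ATP content, measured by luciferase luminescence in the same wells after the beta-lactamase ratio read. Cells are seeded at 4000 per well and exposed to DMSO-dissolved compounds, diluted 217-fold, for 16 h.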

[10] = TOX21_p53_BLA_p3_viability: Viability Assessment in the Tox21 HCT-116 p53 Agonism Beta-lactamase Assay, Phase 3 (AID 2283593);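 further: cells exposed to compound for 16 h before reading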
In short: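 Cellular ATP was quantified by CellTiter-Glo luminescence, read after 30 min at room temperature. Beforehand, HCT116 cells (4000/well) received compound 5 h post-seeding, 217-fold diluted from DMSO, then incubated 16 h at 37C.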

[11] = molecular target: Cellular tumor antigen p53 (Homo sapiens) (UniProt P04637); test: TOX21_p53_BLA_p4_ratio: Tox21 HCT-116 p53 Agonism Beta-lactamase Assay, Ratio, Phase 4 (AID 2283601)
In short: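 Signal is the blue/green (460nm/530nm) ratio of cleaved versus uncleaved CCF4-AM substrate, read after 2 h substrate loading. Cells were HCT116 carrying the p53-responsive beta-lactamase reporter, dosed 16 h at 37C, 5% CO2; CellTiter-Glo measured in parallel.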

Measured: outcome

Chain of Cellular tumor antigen p53 (Homo sapiens) (P04637 whole entry, looked up): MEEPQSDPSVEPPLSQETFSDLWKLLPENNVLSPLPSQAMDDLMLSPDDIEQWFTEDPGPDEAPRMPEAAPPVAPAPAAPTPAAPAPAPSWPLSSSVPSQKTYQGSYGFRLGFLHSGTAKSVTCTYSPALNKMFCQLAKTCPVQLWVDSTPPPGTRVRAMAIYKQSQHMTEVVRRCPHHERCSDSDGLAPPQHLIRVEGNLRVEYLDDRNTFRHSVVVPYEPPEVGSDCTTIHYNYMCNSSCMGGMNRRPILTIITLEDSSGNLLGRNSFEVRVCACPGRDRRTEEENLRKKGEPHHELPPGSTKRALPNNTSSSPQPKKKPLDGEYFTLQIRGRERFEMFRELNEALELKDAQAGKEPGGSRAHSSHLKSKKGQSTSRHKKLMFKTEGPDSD

O=C(c1ccc(Cl)cc1)c1ccc(Cl)cc1
inactive: [1] | [2] | [3] | [4]

CCN1CCCC1CNC(=O)c1cc(S(N)(=O)=O)ccc1OC (centres undefined)
inactive: [2] | [3]

NCCCC(=O)O
inactive: [5] | [6]

CCC(CO)(CO)CO
inactive: [5] | [6] | [7] | [8] | [9]

C=CC(C)CCC=C(C)C (centres undefined)
inactive: [5] | [10] | [9] | [11]

COC(C)OC
inactive: [5] | [10] | [9] | [11]

COc1ccc(-c2cc(=O)c3c(O)cc(O[C@@H]4O[C@H](CO[C@@H]5O[C@@H](C)[C@H](O)[C@@H](O)[C@H]5O)[C@@H](O)[C@H](O)[C@H]4O)cc3o2)cc1O
inactive: [5] | [10] | [9] | [11]

COc1ccc(C2(C#N)CCC(C(=O)O)CC2)cc1OC1CCCC1 (centres undefined)
inactive: [5] | [6] | [7] | [8] | [9]

COC(=O)C(C)O (centres undefined)
inactive: [5] | [6] | [7] | [8]

Oc1ccc(C2CNCCc3c2cc(O)c(O)c3Cl)cc1 (centres undefined)
inactive: [5] | [6] | [7] | [8]

NCC1CCC(C(=O)Oc2ccc(CCC(=O)O)cc2)CC1 (centres undefined)
inactive: [5] | [10] | [11]

O=S1OCCO1
inactive: [5] | [6]

Cc1cc(O)ccc1N
inactive: [5] | [6] | [7] | [8] | [9]

Cc1cc(OI)c(C(C)C)cc1-c1cc(C(C)C)c(OI)cc1C
inactive: [5] | [6]

Cc1ccccc1N1C(=O)c2cc(S(N)(=O)=O)c(Cl)cc2NC1C (centres undefined)
inactive: [5] | [10] | [9] | [11]

CC(=O)N[C@@H](Cc1ccc(O)cc1)C(=O)O
inactive: [5] | [6] | [7] | [8] | [9]

Cc1ccnc2ccccc12
inactive: [5] | [6]

C=CC[N+]1([C@H]2C[C@H]3[C@@H]4CC[C@H]5C[C@H](O)[C@@H](N6CCOCC6)C[C@]5(C)[C@H]4CC[C@]3(C)[C@H]2OC(C)=O)CCCC1
inactive: [5] | [6] | [7] | [8]

C[C@]12CC[C@@H]3c4ccc(O)cc4CC[C@H]3[C@@H]1CC[C@@H]2OP(=O)(O)O
inactive: [5] | [6]

CN1CCN(c2c(F)cc3c(=O)c(C(=O)O)cn4c3c2OCN4C)CC1
inactive: [5] | [6] | [7] | [8]

CC(=O)Nc1ccc(OCC(O)CNC(C)C)cc1 (centres undefined)
inactive: [5] | [10] | [9] | [11]

CCN(CC)CCC(=O)N1c2ccccc2Sc2ccc(C(F)(F)F)cc21
inactive: [5] | [6] | [7] | [8]

Cc1ncsc1CCO
inactive: [5] | [6] | [7] | [8]

CCCCOC(=O)CC#N
inactive: [5] | [10] | [9] | [11]

CCC(C)(CN(C)C)OC(=O)c1ccccc1 (centres undefined)
inactive: [5] | [6] | [7] | [8]

COCc1ccc(COC)cc1
inactive: [5] | [10] | [11]

C1CSCCS1
inactive: [5] | [6] | [7] | [8] | [9]

CC(C(=O)O)c1ccc(C(=O)c2cccs2)cc1 (centres undefined)
inactive: [5] | [6] | [7]

CN(C)CCN(Cc1ccccc1)c1ccccn1
inactive: [5] | [6]

O=C1CC[C@@H](C(=O)N[C@H]2C[C@@H]2c2ccccc2)N1
inactive: [5] | [10] | [9] | [11]

O=C1c2ccccc2C(=O)C1c1ccc(F)cc1
inactive: [5] | [6] | [7] | [8]

C[Se]CCC(N)C(=O)O (centres undefined)
inactive: [5] | [6] | [7]

O=C(C(=O)c1ccco1)c1ccco1
inactive: [5] | [6] | [7] | [8] | [9]

C1=CCC2CC=CC2C1 (centres undefined)
inactive: [5] | [6] | [7] | [8] | [9]

CCC(O)c1ccccc1 (centres undefined)
inactive: [5] | [10] | [9] | [11]

N[C@@H](CCC(=O)Nc1ccc([N+](=O)[O-])cc1)C(=O)O
inactive: [5] | [6] | [7] | [8]

CCC(C)(C)CC
inactive: [5] | [6] | [7] | [8]

CC(C)C(=O)O
inactive: [5] | [6] | [7] | [8] | [9]

NS(=O)(=O)c1ccc(Cl)c(S(N)(=O)=O)c1
inactive: [5] | [6] | [7] | [8]

CCOCCC(=O)OCC
inactive: [5] | [10] | [11]

CNC(=O)c1ccccc1
inactive: [5] | [10] | [11]

CC1(C)OC(=O)NC1=O
inactive: [5] | [6] | [7] | [8] | [9] | [11]

N[C@H](C(=O)O)[C@@H](O)c1ccc(O)c(O)c1
inactive: [5] | [6] | [7] | [8] | [9] | [11]

O=C(O)CCc1ccccc1
not listed: [3] | [10]
inactive: all other assays above

CN1CCC[C@@H]1CCO[C@](C)(c1ccccc1)c1ccc(Cl)cc1
inactive: [5] | [6] | [7] | [8] | [9] | [11]

CCCCCCCC/C=C\CCCCCCCC(N)=O
inactive: [5] | [6] | [7] | [8] | [11]

Nc1cccc([N+](=O)[O-])c1
inactive: [5] | [6] | [7] | [8] | [9]
